PubChem BioAssay (NCI)
About 83,000 compounds went through this panel and 20% of them were active in at least one assay; those are over-represented in the sample as a whole.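 Cells were grown in 96-well plates and exposed to the test compound at a single concentration for 48 hours; results are reported as percent growth, with values below 10 considered active.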 Active and inactive are the calls of the source.

tested on: MOLT-4 leukemia; experiment: NCI-60 one-dose screen, 48 h (100 = growth as untreated, 0 = no growth, -100 = all killed); conditions: 10 µM unless noted

| SMILES | growth |
| --- | --- |
| CC(C)C1=NOC(=O)C1=Cc1cn(-c2ccco2)nc1-c1ccccc1 | 20.7% (inactive) |
| COc1cc(Cl)cc(-c2nn(C(=O)NS(=O)(=O)c3ccccc3)cc2-c2ccncc2)c1 | 82.8% (inactive) |
| C=C(C)[C@@H]1CC[C@]2(COCCC#N)CC[C@]3(C)[C@H](CC[C@@H]4[C@@](C)(CCCNCCC#N)[C@H](C(=C)C)CC[C@]43C)[C@@H]12 | 2.22% [100 µM] (active) |
| COc1ccc(N(c2nc(-c3ccc([N+](=O)[O-])cc3)cs2)C(C)C)cc1 | 68.5% (inactive) |
| NS(=O)(=O)c1ccc(CCN2C(=O)/C(=C\c3ccccc3)C=C2c2ccc(Cl)cc2)cc1 | 94.8% (inactive) |
| O=C1C(Cl)=C(Nc2ccc3cn[nH]c3c2)C(=O)c2ccccc21 | -38.4% (active) |
| CC(C)c1ccc(C(=O)Nc2sc3c(c2C#N)CCC(=O)C3)cc1 | 0.0788% (active) |
| Cc1ccc2c(c1)/C(=N\N=C/c1cn(C(C)C)c3ccccc13)C(=O)N2 | -10% (active) |
| O=C(C[n+]1ccn(CC(OCc2ccc(Cl)cc2Cl)c2ccc(Cl)cc2Cl)c1)c1ccc(F)cc1 (stereo not given) | -19.9% (active) |
| CCOc1cccc2c(NC(C)CCCN(CC)CC)c(C)cnc12 (stereo not given) | 93.2% (inactive) |
| O=C(Nc1cccc2ccccc12)c1cc2ccccc2cc1O | 21.4% (inactive) |
| Cc1cc(C)nc(SCC(=O)Nc2cccc(N=Cc3ccccc3O)c2)n1 | 98.9% (inactive) |
| CSc1nc2c(c(=O)n1C)C1(C(=O)N(Cc3ccccc3)c3ccccc31)c1c(nc(SC)n(C)c1=O)N2 | 99.9% (inactive) |
| O=C1COCCN1c1ccc(NCc2cn(Cc3ccc(F)cc3)c3ccccc23)cc1 | 102% (inactive) |
| CCN(CCO)CCC(=O)c1ccc([N+](=O)[O-])cc1 | 114% (inactive) |
| O=C(Nc1cccc(C2=NCCN2)c1)c1cccc(C(=O)Nc2cccc(C3=NCCN3)c2)c1 | 100% (inactive) |
| CC(C)[C@H]1CCC2=C3CC[C@]45OC(=O)[C@@]6(CCC(C)(C)C[C@H]64)CC[C@@]5(C)[C@]3(C)CC[C@@]21C | 26.5% [100 µM] (inactive) |
| COc1ccc(/C=C2\N=C(Nc3ccccc3)N(NC(=O)c3ccccn3)C2=O)cc1 | 76.7% (inactive) |
| Nc1nnc(CSc2nnc3n(Cc4ccccc4)c(=O)c4c5c(sc4n23)CCCC5)s1 | 71.1% (inactive) |
| O=C(NCCCNC(=O)OCc1ccc2c(Br)cc(Br)c(O)c2n1)OCc1ccc2c(Br)cc(Br)c(O)c2n1 | 0.977% (active) |
| CCn1cc(-c2[nH]c(=S)ncc2-c2ccc(Cl)cc2)c(-c2ccc(Br)cc2)n1 | 97.2% (inactive) |
| Cc1cccc(C[C@H](NC(=O)Nc2ccc(Cl)cc2F)C(=O)N[C@@H]2C(=O)N3C[C@H](O)C[C@H]3C(=O)N3CCCC[C@H]3C(=O)N[C@@H](C)C(=O)N3C[C@H](C)C[C@H]3C(=O)O[C@H]2C)c1 | 14.7% (inactive) |
| O=C(NCCCNC(=O)OCc1ccc2cccc(O)c2n1)OCc1ccc2cccc(O)c2n1 | 21.7% (inactive) |
| CCN(CC)CCCC(C)Nc1ccnc2cc(Cl)c(SCc3ccccc3)cc12 (stereo not given) | -29.3% (active) |
| Cc1ccc(C2=C/C(=C/c3ccc(Br)cc3)C(=O)N2CCc2ccc(S(N)(=O)=O)cc2)cc1 | 82.1% (inactive) |
